# Data from the supplement of paper PMC8728848.
# This is one part of a sample in which the strongest signals are shown more often than they occur.
# B1: Als3-2 (Candida albicans) (protein)
# chain: KTITGVFNSFNSLTWSNAATYNYKGPGTPTWNAVLGWSLDGTSASPGDTFTLNMPCVFKFTTSQTSVDLTAHGVKYATCQFQAGEEFMTFSTLTCTVSNTLTPSIKALGTVTLPLAFNVGGTGSSVDLEDSKCFTAGTNTVTFNDGGKKISINVDFERSNVDPKGYLTD
# Tests used:
# Test in all cases: glycan array binding signal (z-score within array); higher = stronger binding
# Details in all cases: glycan notation: IUPAC condensed, linker removed
# [1] = biological target: Fuc(a1-2)Gal(b1-3)GlcNAc(b1-2)Man(a1-3)[Fuc(a1-2)Gal(b1-3)GlcNAc(b1-2)Man(a1-6)]Man(b1-4)GlcNAc(b1-4)GlcNAc
# Outline: (§1)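 The binding signal is a Z-score computed within each array. Data were drawn from 3228 arrays in the Consortium for Functional Glycomics database, restricted to those with a known protein sequence. Scores were averaged over arrays of the same protein sequence at different concentrations or buffers, and over linkers, and negative values can be taken as non-binding.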
# [2] = biological target: Fuc(a1-2)Gal(b1-4)GlcNAc(b1-3)GalNAc
# Outline: as §1
# [3] = biological target: Fuc(a1-2)[Gal(a1-3)]Gal(b1-4)Glc
# Outline: as §1
# [4] = biological target: Fuc(a1-2)[GalNAc(a1-4)]Gal(b1-4)GlcNAc
# Outline: as §1
# [5] = biological target: Fuc(a1-3)[Gal(b1-4)]GlcNAc(b1-3)Gal(b1-3)[Fuc(a1-4)]GlcNAc
# Outline: as §1
# [6] = biological target: Fuc(a1-3)[Gal3S(b1-4)]Glc
# Outline: as §1
# [7] = biological target: Fuc(a1-3)[GalNAc(b1-4)]GlcNAc6S
# Outline: as §1
# Gal(a1-3)GalNAc = biological target: Gal(a1-3)GalNAc
# Outline: as §1
# Gal(a1-6)Glc = biological target: Gal(a1-6)Glc
# Outline: as §1
# Gal(b1-3)GalNAc = biological target: Gal(b1-3)GalNAc
# Outline: as §1
# [8] = biological target: Gal(b1-3)GlcNAc(a1-3)Gal(b1-4)GlcNAc
# Outline: as §1
# [9] = biological target: Gal(b1-3)GlcNAc(b1-3)Gal(b1-4)GlcNAc(b1-2)Man(a1-3)[Gal(b1-3)GlcNAc(b1-3)Gal(b1-4)GlcNAc(b1-2)Man(a1-6)]Man(b1-4)GlcNAc(b1-4)GlcNAc
# Outline: as §1
# [10] = biological target: Gal(b1-3)GlcNAc(b1-3)Gal(b1-4)GlcNAc(b1-6)[Gal(b1-3)GlcNAc(b1-3)]Gal(b1-4)Glc
# Outline: as §1
# [11] = biological target: Gal(b1-3)[Fuc(a1-4)]GlcNAc(b1-3)Gal(b1-4)[Fuc(a1-3)]GlcNAc
# Outline: as §1
# Gal(b1-4)Gal = biological target: Gal(b1-4)Gal
# Outline: as §1
# [12] = biological target: Gal(b1-4)GlcNAc(b1-2)Man(a1-3)[Man(a1-6)]Man(b1-4)GlcNAc(b1-4)GlcNAc
# Outline: as §1
# [13] = biological target: Gal(b1-4)GlcNAc(b1-3)Gal(b1-4)GlcNAc(b1-3)Gal(b1-4)GlcNAc(b1-2)Man(a1-3)[Gal(b1-4)GlcNAc(b1-3)Gal(b1-4)GlcNAc(b1-3)Gal(b1-4)GlcNAc(b1-2)Man(a1-6)]Man(b1-4)GlcNAc(b1-4)GlcNAc
# Outline: as §1
# [14] = biological target: Gal(b1-4)GlcNAc(b1-3)Gal(b1-4)GlcNAc(b1-3)Gal(b1-4)GlcNAc(b1-3)Gal(b1-4)GlcNAc(b1-3)Gal(b1-4)GlcNAc(b1-2)Man(a1-3)[Gal(b1-4)GlcNAc(b1-3)Gal(b1-4)GlcNAc(b1-3)Gal(b1-4)GlcNAc(b1-3)Gal(b1-4)GlcNAc(b1-3)Gal(b1-4)GlcNAc(b1-2)Man(a1-6)]Man(b1-4)GlcNAc(b1-4)GlcNAc
# Outline: as §1
# [15] = biological target: Gal(b1-4)GlcNAc(b1-3)Gal(b1-4)GlcNAc(b1-3)Gal(b1-4)GlcNAc(b1-3)Gal(b1-4)GlcNAc(b1-3)Gal(b1-4)GlcNAc(b1-2)Man(a1-3)[Gal(b1-4)GlcNAc(b1-3)Gal(b1-4)GlcNAc(b1-3)Gal(b1-4)GlcNAc(b1-3)Gal(b1-4)GlcNAc(b1-3)Gal(b1-4)GlcNAc(b1-2)Man(a1-6)]Man(b1-4)GlcNAc(b1-4)[Fuc(a1-6)]GlcNAc
# Outline: as §1
# [16] = biological target: Gal(b1-4)GlcNAc(b1-3)Gal(b1-4)GlcNAc(b1-3)Gal(b1-4)GlcNAc(b1-3)Gal(b1-4)GlcNAc(b1-3)Gal(b1-4)GlcNAc(b1-2)[Gal(b1-4)GlcNAc(b1-3)Gal(b1-4)GlcNAc(b1-3)Gal(b1-4)GlcNAc(b1-3)Gal(b1-4)GlcNAc(b1-3)Gal(b1-4)GlcNAc(b1-6)]Man(a1-6)[Gal(b1-4)GlcNAc(b1-3)Gal(b1-4)GlcNAc(b1-3)Gal(b1-4)GlcNAc(b1-3)Gal(b1-4)GlcNAc(b1-3)Gal(b1-4)GlcNAc(b1-2)Man(a1-3)]Man(b1-4)GlcNAc(b1-4)[Fuc(a1-6)]GlcNAc
# Outline: as §1
# [17] = biological target: Gal(b1-4)GlcNAc(b1-6)Gal(b1-4)GlcNAc
# Outline: as §1
# Gal3S(b1-4)GlcNAc = biological target: Gal3S(b1-4)GlcNAc
# Outline: as §1
# Gal6S(b1-3)GlcNAc = biological target: Gal6S(b1-3)GlcNAc
# Outline: as §1
# GalNAc(b1-4)GlcNAc = biological target: GalNAc(b1-4)GlcNAc
# Outline: as §1
# [18] = biological target: GlcNAc(b1-2)[GlcNAc(b1-6)]Man(a1-6)[GlcNAc(b1-4)][GlcNAc(b1-2)Man(a1-3)]Man(b1-4)GlcNAc(b1-4)GlcNAc
# Outline: as §1
# [19] = biological target: GlcNAc(b1-3)Gal(b1-4)GlcNAc(b1-3)Gal(b1-4)GlcNAc(b1-3)Gal(b1-4)GlcNAc(b1-3)Gal(b1-4)GlcNAc(b1-2)Man(a1-3)[GlcNAc(b1-3)Gal(b1-4)GlcNAc(b1-3)Gal(b1-4)GlcNAc(b1-3)Gal(b1-4)GlcNAc(b1-3)Gal(b1-4)GlcNAc(b1-2)Man(a1-6)]Man(b1-4)GlcNAc(b1-4)[Fuc(a1-6)]GlcNAc
# Outline: as §1
# GlcNAc(b1-4)GlcNAc = biological target: GlcNAc(b1-4)GlcNAc
# Outline: as §1
# Kdn(a2-3)Gal(b1-4)Glc = biological target: Kdn(a2-3)Gal(b1-4)Glc
# Outline: as §1
# Kdn(a2-3)Gal(b1-4)GlcNAc = biological target: Kdn(a2-3)Gal(b1-4)GlcNAc
# Outline: as §1
# Man(a1-2)Man(a1-3)Man = biological target: Man(a1-2)Man(a1-3)Man
# Outline: as §1
# [20] = biological target: Man(a1-2)Man(a1-3)[Man(a1-2)Man(a1-6)]Man(a1-6)[Man(a1-2)Man(a1-2)Man(a1-3)]Man
# Outline: as §1
# [21] = biological target: Neu5Ac(a2-3)Gal(b1-3)GalNAc(b1-3)Gal(a1-4)Gal(b1-4)Glc
# Outline: as §1
# [22] = biological target: Neu5Ac(a2-3)Gal(b1-3)GlcNAc(b1-6)GalNAc
# Outline: as §1
# [23] = biological target: Neu5Ac(a2-3)Gal(b1-3)[Fuc(a1-4)]GlcNAc(b1-3)Gal(b1-3)[Fuc(a1-4)]GlcNAc
# Outline: as §1
# [24] = biological target: Neu5Ac(a2-3)Gal(b1-4)GlcNAc(b1-2)Man(a1-3)[Neu5Ac(a2-6)Gal(b1-4)GlcNAc(b1-2)Man(a1-6)]Man(b1-4)GlcNAc(b1-4)GlcNAc
# Outline: as §1
# [25] = biological target: Neu5Ac(a2-3)Gal(b1-4)GlcNAc(b1-2)[Neu5Ac(a2-3)Gal(b1-4)GlcNAc(b1-4)]Man(a1-3)[GlcNAc(b1-4)][Neu5Ac(a2-3)Gal(b1-4)GlcNAc(b1-2)[Neu5Ac(a2-3)Gal(b1-4)GlcNAc(b1-6)]Man(a1-6)]Man(b1-4)GlcNAc(b1-4)GlcNAc
# Outline: as §1
# [26] = biological target: Neu5Ac(a2-3)Gal(b1-4)GlcNAc(b1-3)Gal(b1-4)GlcNAc(b1-3)[Neu5Ac(a2-3)Gal(b1-4)GlcNAc(b1-3)Gal(b1-4)GlcNAc(b1-6)]GalNAc
# Outline: as §1
# [27] = biological target: Neu5Ac(a2-3)Gal(b1-4)[Fuc(a1-3)]GlcNAc(b1-2)Man
# Outline: as §1
# [28] = biological target: Neu5Ac(a2-3)[GalNAc(b1-4)]Gal(b1-4)GlcNAc
# Outline: as §1
# [29] = biological target: Neu5Ac(a2-6)Gal(b1-4)GlcNAc(b1-3)Gal(b1-4)[Fuc(a1-3)]GlcNAc(b1-3)Gal(b1-4)[Fuc(a1-3)]GlcNAc
# Outline: as §1
# [30] = biological target: Neu5Ac(a2-8)Neu5Ac(a2-8)Neu5Ac
# Outline: as §1
# Neu5Gc(a2-3)Gal(b1-4)Glc = biological target: Neu5Gc(a2-3)Gal(b1-4)Glc
# Outline: as §1
# [31] = biological target: Neu5Gc(a2-3)Gal(b1-4)[Fuc(a1-3)]GlcNAc
# Outline: as §1
# [32] = biological target: Neu5Gc(a2-8)Neu5Gc(a2-6)Gal(b1-4)GlcNAc
# Outline: as §1
binder,measurement,setting,value
B1,glycan array binding signal (z-score),[1],7.12
same,glycan array binding signal (z-score),[2],9.17
same,glycan array binding signal (z-score),[3],-0.338
same,glycan array binding signal (z-score),[4],-0.444
same,glycan array binding signal (z-score),[5],3.23
same,glycan array binding signal (z-score),[6],-0.64
same,glycan array binding signal (z-score),[7],0.076
same,glycan array binding signal (z-score),Gal(a1-3)GalNAc,-0.308
same,glycan array binding signal (z-score),Gal(a1-6)Glc,-0.625
same,glycan array binding signal (z-score),Gal(b1-3)GalNAc,-0.398
same,glycan array binding signal (z-score),[8],-0.203
same,glycan array binding signal (z-score),[9],2.3
same,glycan array binding signal (z-score),[10],-0.603
same,glycan array binding signal (z-score),[11],-0.461
same,glycan array binding signal (z-score),Gal(b1-4)Gal,-0.552
same,glycan array binding signal (z-score),[12],0.449
same,glycan array binding signal (z-score),[13],3.26
same,glycan array binding signal (z-score),[14],5.24
same,glycan array binding signal (z-score),[15],3.26
same,glycan array binding signal (z-score),[16],3.16
same,glycan array binding signal (z-score),[17],1.11
same,glycan array binding signal (z-score),Gal3S(b1-4)GlcNAc,0.36
same,glycan array binding signal (z-score),Gal6S(b1-3)GlcNAc,3.68
same,glycan array binding signal (z-score),GalNAc(b1-4)GlcNAc,0.934
same,glycan array binding signal (z-score),[18],-0.7
same,glycan array binding signal (z-score),[19],3.13
same,glycan array binding signal (z-score),GlcNAc(b1-4)GlcNAc,0.531
same,glycan array binding signal (z-score),Kdn(a2-3)Gal(b1-4)Glc,-0.075
same,glycan array binding signal (z-score),Kdn(a2-3)Gal(b1-4)GlcNAc,-0.528
same,glycan array binding signal (z-score),Man(a1-2)Man(a1-3)Man,-0.511
same,glycan array binding signal (z-score),[20],-0.73
same,glycan array binding signal (z-score),[21],-0.583
same,glycan array binding signal (z-score),[22],1.45
same,glycan array binding signal (z-score),[23],-0.524
same,glycan array binding signal (z-score),[24],-0.401
same,glycan array binding signal (z-score),[25],3.2
same,glycan array binding signal (z-score),[26],6.15
same,glycan array binding signal (z-score),[27],0.73
same,glycan array binding signal (z-score),[28],-0.449
same,glycan array binding signal (z-score),[29],-0.584
same,glycan array binding signal (z-score),[30],-0.398
same,glycan array binding signal (z-score),Neu5Gc(a2-3)Gal(b1-4)Glc,0.047
same,glycan array binding signal (z-score),[31],-0.059
same,glycan array binding signal (z-score),[32],-0.628
